Entries with a potency or affinity are not part of this list.
test system: Drosophila bursicon receptor LGR2 (rickets); assay: LGR2 antagonists, dose response, cell-based, HEK293, CRE-luciferase reporter, cherry pick (AID 743342); settings: bursicon antagonist, 4 h; series mostly up to 35 µM; activity change, negative = inhibition: at the top concentration;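 active = every replicate test run was called active, each showing a signal decrease within twice the top valid dose; inconclusive = replicate test runs disagree on the call; inactive = every test run inactive, including signal moving upward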

Activity change, negative = inhibition, inactive:
C[C@H](CO)N1C[C@H](C)[C@H](CN(C)C(=O)Cc2ccccc2)OCCCC[C@H](C)Oc2ccc(NC(=O)Nc3ccc(C(F)(F)F)cc3)cc2C1=O -29.2%
COc1ccc(S(=O)(=O)Nc2ccc3c(c2)C(=O)N([C@@H](C)CO)C[C@@H](C)[C@H](CN(C)C(=O)Nc2cccc4ccccc24)OCCCC[C@H](C)O3)cc1 -13.7%
Cc1noc(C)c1S(=O)(=O)Nc1ccc2c(c1)C(=O)N([C@H](C)CO)C[C@H](C)[C@H](CN(C)C(=O)Nc1ccc(F)cc1)OCCCC[C@@H](C)O2 -2.2%
COc1ccc(S(=O)(=O)Nc2ccc3c(c2)C(=O)N([C@H](C)CO)C[C@H](C)[C@H](CN(C)S(=O)(=O)c2ccc(F)cc2)OCCCC[C@@H](C)O3)cc1 -15.2%
Cc1ccc(S(=O)(=O)Nc2ccc3c(c2)C(=O)N([C@H](C)CO)C[C@@H](C)[C@H](CN(C)S(=O)(=O)c2cccs2)OCCCC[C@@H](C)O3)cc1 -19%
C[C@@H]1CN([C@@H](C)CO)C(=O)c2cc(NS(C)(=O)=O)ccc2O[C@@H](C)CCCCO[C@@H]1CN(C)Cc1ccc(C(F)(F)F)cc1 -20%
CC(C)NC(=O)Nc1ccc2c(c1)C(=O)N([C@H](C)CO)C[C@@H](C)[C@H](CN(C)S(C)(=O)=O)OCCCC[C@H](C)O2 0.859%
COc1ccc(S(=O)(=O)Nc2ccc3c(c2)C(=O)N([C@@H](C)CO)C[C@H](C)[C@@H](CN(C)C(=O)Nc2cccc4ccccc24)OCCCC[C@H](C)O3)cc1 -15.9%
C[C@@H]1CCCCO[C@H](CN(C)CC2CCCCC2)[C@H](C)CN([C@H](C)CO)C(=O)c2cc(NS(=O)(=O)c3ccccc3)ccc2O1 -12.9% [at 30 µM]

— PubChem BioAssay AID743342 (Broad Institute, 2014)
